In PubChem BioAssay one finds composite z-score data, which are given here for 31 compounds.

Where “and” joins values, the source holds several entries; their conditions need not be identical. Identical values can stand only once.

The first assay deals with Carbonic anhydrase 2 (Homo sapiens) (UniProt P00918). Kind of assay: compounds binding carbonic anhydrase 2 – biochemical, small-molecule microarray, Alexa647-labelled CAII, profiling panel (AID 1122). The following applies: CAII-A647 binding fluorescence, higher = more signal.
As for `C=CC[C@@H](O)c1ccc(O)c2ccccc12`, the composite z-score was 0.524 and 0.379.
Still for that read-out and setting: to `CCOC(=O)C[C@H]1[C@H](OC(=O)c2ccccc2-c2ccccc2)[C@@H](NC(=O)Cc2ccc(OC)cc2)c2cc(OCCCO)ccc2N1C(=O)c1ccc2ccccc2n1` belongs -0.156 and 0.0959; to `CN1C(=O)C2CC=C([C@H]3Oc4ccccc4S(=O)(=O)N4CCC[C@@H]34)CC2C1=O` (stereo partly specified), -0.296 and -0.322; to `C[N+](C)(C)CCCCNC(=O)[C@H]1C[C@H]2C(=O)N[C@@H](CCCC[N+](C)(C)C)C(=O)N2[C@H]1c1ccc(O)cc1`, 0.257 and 0.0659.
Still for that read-out and setting: to `C=CCN(Cc1ccccc1)C(=O)C1N(c2c(Cl)cccc2CO)C(=O)C2C(C(=O)O)C3C=CC21O3` (stereo unspecified) belongs -0.774 and 0.32; to `O=C1[C@H]2[C@H]3[C@H](O)[C@H](O)CC(=NOCc4ccccc4)[C@H]3CC[C@H]2C(=O)N1Cc1ccccc1`, 0.0146; to `COC(=O)[C@@]1(Cc2ccc(F)cc2)[C@H]2c3cc(C(=O)N4CCCC4)n(Cc4c(CO)[nH]cc(C)c4=O)c3C[C@H]2CN1C(=O)c1ccccc1`, 0.439 and 0.769.

Test system in another assay: not listed separately
The assay is described as follows: COS7 lysate on small-molecule microarray, probe aHis, 635 nm (AID 1123).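 Note: z-score combines 667nm fluorescence intensity with signal-to-noise per printed compound spot.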 The note with it: COS7 cell lysate, fluorescence, higher = more signal.
As to `C=CCN(C(=O)C(c1cccs1)N(C(=O)/C=C\C(=O)O)c1ccc(CCO)cc1)c1ccc(OC)cc1` (stereo unspecified), the composite z-score is -0.416 and -1.29.
`CO[C@@H]1COC(=O)CC=C[C@H](C)COC(=O)[C@H](C)NC(=O)CC=C[C@H]1C` returned a composite z-score of -0.448.
Turning to `CCOC(=O)c1ccc(NC(=O)O[C@H]2[C@H](OC(=O)Nc3ccccc3)[C@@H](OC(=O)Nc3ccccc3)[C@@H](OC)O[C@@H]2CO)cc1`, the composite z-score was 2.63 and 1.91.
Same read-out and setting: with `COC(=O)C1=C(C)N(Cc2ccccc2)C2=C(C(=O)c3ccccc3)[C@H](c3ccccc3)[C@@](O)(C(=O)OC)C(=O)N2[C@@H]1c1ccccc1` the figure was -0.224 and 0.306; with `C[C@@]1([C@@H](NC(=O)Cc2ccccc2)c2ccc(-c3ccccc3)cc2)C[C@H]1C1CCCCC1`, 0.0877 and 1.59 and 2.69; with `CC(CO)N1C(=O)[C@@H]2C3C(=O)OCCC=C[C@H]3OC23C=CCN(CCN2CCOCC2)C(=O)[C@@H]13` (stereo partly specified), -0.144 and 2.41.
With `C=C[C@H](C)[C@H](O)c1ccc(O)c2ccccc12`, the composite z-score is -0.0769 and 0.283.
As to `C=CCN(CCCC)C(=O)C(c1cccs1)N(C(=O)/C=C\C(=O)O)c1c(Cl)cccc1CO` (stereo unspecified), the composite z-score was -0.99 and -0.632.
Take `C#CCCCON=C1C[C@@H](O)[C@@H](O)[C@@H]2[C@@H]3C(=O)N(C4CCCCC4)C(=O)[C@@H]3CC[C@H]12`: the composite z-score was 0.186.
`Cc1ccc(S(=O)(=O)N[C@H]2COC(=O)[C@@H](C)COC(=O)[C@H](C)NC(=O)CC=C[C@H]2C)cc1` registered a composite z-score of -0.49.
`C=CCN(C(=O)C1N(CCOCCO)C(=O)C2C(C(=O)O)C3C=CC21O3)C(C)(C)C` (stereo unspecified): the composite z-score was -0.717 and -1.47.
In the case of `C=CCN(CCCC)C(=O)C1N(CCOCCO)C(=O)C2C(C(=O)O)C3C=CC21O3` (stereo unspecified), the composite z-score was 0.806 and -0.742.
Still for that read-out and setting: with `COc1ccc(COC(=O)NN=C2C[C@@H](O)[C@@H](O)[C@@H]3[C@@H]4C(=O)N(C(C)(C)C)C(=O)[C@@H]4CC[C@H]23)cc1` the figure was 0.7; with `COC(=O)C1=C2N(Cc3ccccc3)C(C)=C(C(=O)OC)[C@@H](c3ccccc3)N2C(=O)[C@](O)(C(=O)OC)C1`, 0.877 and -0.0061; with `C[N+](C)(C)CCCCNC(=O)[C@@H]1C[C@@H]2C(=O)N[C@@H](CCCC[N+](C)(C)C)C(=O)N2[C@@H]1c1cccc(OCCO)c1`, 1.19 and 2.25.
Consider `C[C@@H]1CC[C@H]2C(=O)N3[C@@H](CC[C@@H](C)[C@@H]3c3ccc(-c4ccco4)cc3)C(=O)N2[C@H]1c1ccc(-c2ccco2)cc1`, for which the composite z-score is 1.12 and 0.0336.
On to `C=CCN(Cc1ccccc1)C(=O)C1N(c2ccc(CCO)cc2)C(=O)C2C(C(=O)O)C3C=CC21O3` (stereo unspecified), for which the composite z-score is -0.361 and -0.701.
Regarding `CC(C)N1CC=CC23O[C@@H]4C=CCCOC(=O)C4[C@H]2C(=O)N(C(C)CO)[C@@H]3C1=O` (stereo partly specified), the composite z-score is 1.24 and -0.13.
`CC(C)C(=O)N[C@@H]1CCCN1C(=O)C=Cc1ccccc1` had a composite z-score of 0.251.
Turning to `CO[C@@H]1COC(=O)[C@H](Cc2ccccc2)NC(=O)CC=C[C@@H](C)[C@H](OC)COC(=O)[C@@H](C)NC(=O)CC=C[C@H]1C`, the composite z-score was -0.0816 and -0.0434.
On the same count and under the same terms, to `COC(=O)[C@@]1(Cc2ccc(OC)cc2)[C@H]2c3cc(C(=O)N(C)C)n(Cc4ccc(O)c(OC)c4)c3C[C@H]2CN1C(=O)c1ccccc1` belongs 1.81 and 2.81; to `C=CCN(CCCCC)C(=O)C1N(CCCCCCO)C(=O)C2C(C(=O)O)C3C=CC21O3` (stereo unspecified), 0.66 and 0.309; to `O=c1n(-c2ccccc2)c(=O)n2n1CC[C@@H]1C(=NOC[C@@H](O)COCc3ccco3)[C@H]3O[C@H]3[C@@H](O)[C@@H]12`, -0.251 and -0.862.
Regarding `CCOC(=O)NN=C1C[C@@H](O)[C@@H](O)[C@@H]2[C@@H]3C(=O)N(Cc4ccc5c(c4)OCO5)C(=O)[C@@H]3CC[C@@H]12`, the composite z-score came out at 0.257.
